High-throughput results deposited in PubChem by National Center for Advancing Translational Sciences (NCATS).
Rows were chosen to be rich in hits. Some 12% of all compounds tested hit in one or more screens of this group.
BAZ2B block = blocks human BAZ2B. actives 4.4% (n = 360,000). Q9UIF8. Potency, µM (top dose mostly 114 µM), without a hit: at the highest dose activity change, negative = inhibition, hits mostly inhibitors. AlphaScreen BAZ2B-H3K14Ac peptide displacement. AID 504333; note: potency is the fitted concentration of half-maximal effect; % is set by controls: 0 for no effect and ±100 for the full control effect; nearly all actives have a fitted effect of over 60% in size
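Multi-concentration screen (max 110 uM) measuring displacement of acetylated histone H3 peptide from BAZ2B by AlphaScreen, using 50 nM protein, 50 nM peptide and 10 ug/mL streptavidin donor plus Ni-chelate acceptor beads.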
PLK1 PBD block = inhibitors of human PLK1 polo-box domain binding; actives 2.8% (n = 360,000); Potency, µM, without a hit: max response, negative = inhibition, actives largely listed as inhibitors; Plk1 PBD binding of FITC phosphopeptide, fluorescence polarization; P53350; note: potency is the fitted concentration of half-maximal effect; series mostly up to about 57 µM; % is set by controls: 0 for no effect and ±100 for the full control effect; nearly all actives have a fitted effect of over 65% in size
JMJD2A Tudor = JMJD2A Tudor domain (human) inhibition; AlphaScreen JMJD2A-Tudor / H3K4me3 peptide binding; O75164; Potency, µM (highest dose often 114 µM), for the others: at the top dose activity change, negative = inhibition, most hits filed as inhibitors; actives 4.4% (n = 390,000); AID 504339; note: potency is the fitted concentration of half-maximal effect; % is set by controls: 0 for no effect and ±100 for the full control effect; nearly all actives have a fitted effect of over 50% in size
HP1b chromo inh = blocks HP1-beta chromodomain binding to methylated histone tails; AlphaScreen HP1-beta / biotin-H3K9me3 peptide binding; actives 0.56% (n = 390,000); Potency, µM (titrated, usually from 114 µM), for inactives: top-dose activity change, negative = inhibition, hits mostly inhibitors; P83916; note: potency is the fitted concentration of half-maximal effect; nearly all actives have a fitted effect of over 70% in size
Target sequence (P83916 whole entry, looked up): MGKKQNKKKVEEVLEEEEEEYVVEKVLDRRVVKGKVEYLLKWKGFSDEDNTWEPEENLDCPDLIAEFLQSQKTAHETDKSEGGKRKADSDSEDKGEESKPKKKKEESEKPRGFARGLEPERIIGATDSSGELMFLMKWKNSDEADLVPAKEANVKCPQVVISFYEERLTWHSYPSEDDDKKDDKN
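Compound inhibition of the preformed complex between 50 nM HP1-beta and 50 nM biotinylated H3K9me3 peptide was read by AlphaScreen. Buffer was PBS pH 7.4 with 0.01% Tween-20. Incubations ran 30 min at room temperature, with 10 ug/mL donor/acceptor beads.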
G9a inh = G9a (human) methyltransferase inhibition | actives 8.8% (n = 350,000) | Potency, µM (titrated, usually from 102 µM), inactives show at the highest dose activity, negative = inhibition, actives largely listed as inhibitors | G9a H3K9 monomethylation, AlphaScreen, 2 h; note: potency is the fitted concentration of half-maximal effect; % is set by controls: 0 for no effect and ±100 for the full control effect; nearly all actives have a fitted effect of over 75% in size
Target sequence (Q96KQ7 913-1193 limits assumed): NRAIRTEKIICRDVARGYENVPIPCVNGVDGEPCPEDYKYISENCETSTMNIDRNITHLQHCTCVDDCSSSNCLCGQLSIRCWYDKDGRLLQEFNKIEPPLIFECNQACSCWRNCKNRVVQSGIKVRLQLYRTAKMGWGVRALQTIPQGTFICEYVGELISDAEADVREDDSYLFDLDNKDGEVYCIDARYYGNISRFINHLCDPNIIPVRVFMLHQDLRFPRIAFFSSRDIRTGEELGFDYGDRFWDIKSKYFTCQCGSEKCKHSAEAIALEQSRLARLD
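G9a (20 nM) preincubated 15 min RT with compounds, then 500 nM biotinylated H3K9 peptide and 20 uM SAM added; 2 h RT reaction. Monomethyl-H3K9 product detected by AlphaScreen with anti-H3K9me1 antibody, streptavidin donor and anti-rabbit IgG acceptor beads.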
PI5P4K alpha inh = blocks human PI5P4K alpha kinase activity; P48426; max response, %; actives 1.2% (n = 330,000); AID 652105; PI5P4Kalpha enzyme, ADP-Glo luminescence, 60 min; hits give low values; active = max response of -50% or lower; inconclusive = between -30% and -50%; inactive = -30% or higher; note: value at the top dose of about 77 µM; % is set by controls: 0 for no effect and ±100 for the full control effect
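Single end-point luminescence (ADP-Glo) quantified ADP from PI5P4Kalpha turnover; ATP 5 microM final, 1 h at RT, 0.1% CHAPS and 0.28 mM EGTA in HEPES pH 7.4.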
* marks the source's active call; other numbers are inactive results; ? = inconclusive; nt = not tested or not shown; [ ] = another dose, or the depositor's remark. Unless noted, calls come from the whole dose curve; as a rule, active = well fitted curve in the direction sought with a large enough effect; inconclusive = small, poorly fitted or top-dose-only effect, or another doubt; inactive = no such curve, though single readings can be large; an effect the other way counts as inactive or inconclusive.

SMILES	BAZ2B block	PLK1 PBD block	JMJD2A Tudor	HP1b chromo inh	G9a inh	PI5P4K alpha inh
COC(=O)c1ccc(NC(=S)N2CCN(CCO)CC2)cc1	11.7%	-13.5%	-11.4%	21.8%	nt	1.4
Cn1c(N)c(C(=O)CSc2nnc(C3CC3)n2Cc2ccccc2)c(=O)n(C)c1=O	nt	2.5%	-9.0%	19.5%[57 µM]	nt	-0.1
Cc1sc2nc(CSc3nc4ccccc4s3)[nH]c(=O)c2c1C	?	nt	nt	nt	8.91µM*	nt
Nn1c(SCc2ccccc2)nnc1-c1ccccn1	14.1µM*	-0.3%	6.3%	39.9%	-7.5%[12.7 µM]	0.3
CCCOc1ccc(/C=C2\SC(N)=NC2=O)cc1OC	-15.1%	-7.8%	-33.2%	50.4%	11.9%	0.4
CCOc1ccc(C2CC(c3ccccc3C)n3nc(N)nc3N2)cc1 (configuration not stated)	-12.4%	21.2µM*	20µM*	-9.0%	?	-11.4
COc1c(Cl)cc(Cl)cc1CNCCNCC(C)O (configuration not stated)	-30.3%[57.1 µM]	-7.7%	?	37.7%	35.5µM*	nt
Cc1ccc(S(=O)(=O)Nc2nc(C)c(NC(=O)OCCCl)s2)cc1	?	-14.0%	-33.3%	-4.7%	1.1%[2.33 µM]	1.1
COc1ccc(Br)cc1/C=N/N1C(=O)CSC1=S	?	-24.1%	?	?	79.4µM*	?
CCOc1ccc(C2CC(=O)NC(SCC(=O)OC)=C2C#N)cc1 (configuration not stated)	9.4%	-24.3%	-11.0%	36.0%	70.8µM*	4.8
Cc1cc(NC(=O)CN2CCN(c3ncccn3)CC2)no1	56.2µM*	-3.2%	20µM*	?	8.91µM*	nt
COC(=O)c1ccc(COc2ccccc2/C=C(\C#N)C(=O)Nc2ccc(C)cc2)cc1	-22.5%	-0.1%	-12.3%	15.3%	1.9%[59 µM]	9.6
COc1ccc(C(=O)CSC2=NS(=O)(=O)c3cc(Cl)ccc3N2)cc1	9.5%	-10.5%	-11.7%	24.9%	56.2µM*	-3.8
Cc1ccc(NC(=O)c2cc(-c3cccs3)nc3ccccc23)nc1	-18.0%	-4.8%	11.0%	63.2%	39.8µM*	4.6
COc1ccc(NC(=S)Nc2ccc3nc(C)c(C)nc3c2)cc1	0.5%	-7.9%	-13.5%	7.8%	44.7µM*	-0.2
COCCNC(=S)Nc1ccc2nsnc2c1	3.3%	-16.8%	-8.2%	48.9%	-19.2%[59 µM]	-8.5
CSC(N)=NCCC[C@H](N)C(=O)O	nt	nt	nt	nt	34.3%[59 µM]	nt
COc1ccc(-c2nc3cnc(N(C)C)nc3n(C[C@H]3CCCO3)c2=O)cc1	nt	nt	nt	nt	7.8%[0.501 µM]	nt
O=C(CCNS(=O)(=O)c1ccc(Cl)cc1)N1CCN(c2ncccn2)CC1	7.1%	-3.9%	-12.3%	19.9%	-0.6%	-0.1
O=C(NC(=S)N1CCCCC1c1cccnc1)c1ccc(F)cc1 (configuration not stated)	-12.6%[57.1 µM]	?	-19.4%	-1.3%	31.6µM*	2.3
CCOc1ccc(CCNC(=O)CSCc2ccc(C)cc2)cc1OCC	-2.0%	-4.6%	-22.8%	15.4%	?	3.6
COc1cccc2c1Oc1ncccc1N(C(=O)CCC(=O)NCc1ccc(N(C)C)cc1)C2	-0.4%[57.1 µM]	nt	-12.6%	18.0%	?	nt
CC(=O)N(C)c1ccc(N=Cc2cc3c(cc2[N+](=O)[O-])OCO3)cc1	nt	-17.6%	-21.4%	-7.9%	nt	0.0
COc1ccc(OCC#CCNC(C)(C)C)cc1	56.2µM*	-9.5%	39.8µM*	?	7.94µM*	0.8
COc1cc(C2C(=O)N(C3CCCCCC3)CC(=O)N2Cc2ccccc2)ccc1OC(C)C (configuration not stated)	-8.1%	nt	-16.5%	14.2%	0.7%[59 µM]	nt
